In PubChem BioAssay AID1159580 (chemical genetic matrix, 2015):
Where “and” joins values, the source holds several entries; their conditions need not be identical. Equal entries are not always repeated. Among all 5,500 compounds or so, about 2,000 (36%) were called active. Roughly 18% stayed inconclusive and do not appear here. Rule as the data show it: active = normalized growth mostly below about 0.91 (no sharp cut-off); inconclusive = no clear call, values can overlap the other calls; inactive = mostly above about 0.92. The list shows a part of the results.

Assay: chemical genetic growth profiling, strain panel (AID 1159580);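 also: tested at 20 µM; growth read once vehicle control cultures reached saturation at 30 °C; 1 = growth at the plate median or of vehicle wells; lower values mean less growth of the strain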
Conditions: S. cerevisiae deletion strains, growth OD

Measured: normalized growth

Cc1cn([C@H]2C[C@H](N=[N+]=[N-])[C@@H](CO)O2)c(=O)[nH]c1=O
inactive: locus YAL013W, strain DEP1, active compounds read low 1.01 | locus YAL021C, strain ccr4, active compounds read low 0.993 | locus YAL026C, strain drs2, active compounds read low 0.995 | locus YAL030W, strain snc1, active compounds read low 1 | locus YBL061C, strain skt5, active compounds read low 1 | locus YBR009C, strain hhf1, active compounds read low 1.02 | locus YBR021W, strain FUR4, active compounds read low 0.998 | locus YBR023C, strain chs3, active compounds read low 1 | locus YBR171W, strain sec66, active compounds read low 0.996 | locus YBR229C, strain ROT2, active compounds read low 1.01 | locus YBR231C, strain swc5, active compounds read low 1 | locus YBR279W, strain paf1, active compounds read low 0.979 | locus YCL011C, strain gbp2, active compounds read low 1.02 | locus YCL016C, strain dcc1, active compounds read low 0.965 | locus YCL029C, strain bik1, active compounds read low 1.01 | locus YCL069W, strain vba3, active compounds read low 0.99 | locus YCR088W, strain abp1, active compounds read low 0.995 | locus YDL005C, strain med2, active compounds read low 1 | locus YDL035C, strain GPR1, active compounds read low 1.01 | locus YDL040C, strain nat1, active compounds read low 0.994 | locus YDL074C, strain BRE1, active compounds read low 1.02 | locus YDL101C, strain DUN1, active compounds read low 1.01 | locus YDL134C, strain PPH21, active compounds read low 1 | locus YDL185W, strain tfp1, active compounds read low 1.01 | locus YDL192W, strain arf1, active compounds read low 1.01 | locus YDR001C, strain nth1, active compounds read low 0.994 | locus YDR069C, strain doa4, active compounds read low 1.01 | locus YDR101C, strain arx1, active compounds read low 1.02 | locus YDR137W, strain rgp1, active compounds read low 0.966 | locus YDR150W, strain NUM1, active compounds read low 1 | locus YDR159W, strain sac3, active compounds read low 0.971 | locus YDR162C, strain NBP2, active compounds read low 1 | locus YDR195W, strain ref2 0.983 | locus YDR297W, strain sur2, active compounds read low 1.02 | locus YDR318W, strain mcm21, active compounds read low 1 | locus YDR334W, strain swr1, active compounds read low 1.01 | locus YDR335W, strain msn5, active compounds read low 0.984 | locus YDR388W, active compounds read low 1 | locus YDR392W, strain spt3, active compounds read low 0.924 | locus YDR502C, strain sam2, active compounds read low 1.02 | locus YEL003W, strain gim4, active compounds read low 1.01 | locus YEL037C, strain rad23, active compounds read low 1 | locus YEL061C, strain CIN8 (second series), active compounds read low 0.999 | locus YEL061C, strain CIN8, active compounds read low 1 | locus YER015W, strain faa2, active compounds read low 0.997 | locus YER016W, strain bim1, active compounds read low 0.991 | locus YER110C, active compounds read low 1.02 | locus YER111C, strain swi4, active compounds read low 0.976 | locus YER155C, strain BEM2 (second series), active compounds read low 1 | locus YER155C, strain BEM2, active compounds read low 0.988 | locus YER167W, strain BCK2, active compounds read low 0.998 | locus YFR010W, strain ubp6, active compounds read low 1.01 | locus YGL078C, strain dbp3, active compounds read low 1.01 | locus YGL086W, strain mad1, active compounds read low 1 | locus YGL167C, strain pmr1, active compounds read low 1 | locus YGL173C, strain kem1, active compounds read low 1.01 | locus YGL227W, strain vid30, active compounds read low 0.996 | locus YGL240W, strain doc1, active compounds read low 1 | locus YGL248W, strain PDE1, active compounds read low 1.01 | locus YGL253W, strain hxk2, active compounds read low 0.981 | locus YGR078C, strain PAC10, active compounds read low 1.01 | locus YGR135W, strain pre9, active compounds read low 1.01 | locus YGR229C, strain SMI1, active compounds read low 1.01 | locus YGR252W, strain gcn5, active compounds read low 1.05 | locus YHR013C, strain ard1, active compounds read low 0.969 | locus YHR027C, strain rpn1, active compounds read low 1.03 | locus YHR030C, strain SLT2, active compounds read low 1 and 0.984 | locus YHR079C, strain IRE1 (second series), active compounds read low 0.998 | locus YHR079C, strain IRE1, active compounds read low 0.966 | locus YHR094C, strain hxt1, active compounds read low 1.01 | locus YHR129C, strain ARP1, active compounds read low 1 | locus YHR142W, strain chs7, active compounds read low 0.972 | locus YHR200W, strain rpn10, active compounds read low 1.01 | locus YIL066C, strain RNR3, active compounds read low 1.01 | locus YIL073C, strain SPO22, active compounds read low 1.05 | locus YIL125W, strain kgd1, active compounds read low 1.01 | locus YIR030C, strain dcg1, active compounds read low 1 | locus YJL092W, strain hpr5, active compounds read low 1.01 | locus YJL095W, strain BCK1 (second series), active compounds read low 1.01 | locus YJL095W, strain BCK1, active compounds read low 1.01 and 0.973 | locus YJL115W, strain asf1, active compounds read low 1 | locus YJL129C, strain trk1, active compounds read low 0.948 | locus YJL134W, strain LCB3, active compounds read low 0.999 | locus YJL154C, strain vps35, active compounds read low 0.998 | locus YJL164C, strain tpk1, active compounds read low 0.981 | locus YJL166W, strain qcr8, active compounds read low 1.03 | locus YJL168C, strain set2, active compounds read low 0.999 | locus YJL187C, strain SWE1 (second series), active compounds read low 1.01 | locus YJL187C, strain SWE1, active compounds read low 1.01 | locus YJR043C, strain POL32, active compounds read low 1.02
